From PubChem
The entries come from a sample that favours hits as a whole.
APEX1 inh: inhibitors of human APE1 endonuclease; Potency, µM (series often up to 65.8 µM), for inactives: at the highest dose activity change, negative = inhibition, hits mostly inhibitors; actives 0.35% (n = 350,000); recombinant APE1, TAMRA/BHQ-2 abasic DNA cleavage fluorescence; AID 2517;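 further: plate controls were vehicle for no effect and reference inhibitor for full effect; nearly all actives have a fitted effect of over 55% in size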
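Endonuclease cleavage of a quenched abasic-site DNA duplex (50 nM) by APE1 (0.75 nM) was tracked by TAMRA dequenching. Compounds were preincubated with enzyme 15 min at room temperature; data normalized to buffer-only and DMSO wells plus NSC13755 control.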
KDM4E inh: JMJD2E (human) inhibition; JMJD2E catalytic domain, FDH-coupled NADH fluorescence (FDH is formaldehyde dehydrogenase); Potency, µM (doses to about 57.1 µM), inactives show top-dose activity change, negative = inhibition, hits mostly inhibitors; actives 1.6% (n = 230,000); AID 2147; active means well fitted inhibition curve with a large enough effect, not every such curve was filed as active; inconclusive means small, poorly fitted or top-dose-only effect, or another doubt; inactive means no such curve, though single readings can be large or run the other way;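 further: 0% = wells with enzyme and -100% = buffer wells without enzyme; nearly all actives have a fitted effect of over 50% in size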
RECQ1 helicase: RECQ1 (human) helicase inhibition. P46063. RECQ1 DNA unwinding, red fluorescence kinetic read. Potency, µM (titrated, usually from 57.3 µM), inactives show at the top dose activity, negative = inhibition, usual class: inhibitors. actives 0.54% (n = 240,000). AID 2549;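 further: plate controls were vehicle for no effect and no enzyme for full effect; nearly all actives have a fitted effect of over 30% in size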
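RECQ1T1 50 nM; forked duplex (20 bp + 30-nt ss tails) 200 nM, ATP 2 mM final; pH 8.0, 2 mM MgCl2, 2.5 ug/ml poly(dI-dC); 15 min compound preincubation; discontinuous kinetic read over 2 h at RT.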
GCN5L2 inh: inhibitors of human GCN5L2 histone acetyltransferase | Q92830 | GCN5L2 HAT assay, ThioGlo1 CoA-SH fluorescence | Potency, µM (highest dose often 58.9 µM), for the others: top-dose activity change, negative = inhibition, actives largely listed as inhibitors | actives 0.21% (n = 390,000) | AID 504327; further: on the % scale 0 is the no-effect control and ±100 the full control effect
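Fluorescence readout, Ex340nm/Em540nm: ThioGlo1 (50uM final) reacts with free CoA thiol released as 20nM GCN5L2 acetylates H3(1-25) peptide (75uM) using acetyl-CoA (70uM). Compound and enzyme sat 15 min beforehand; 20 min room-temperature reaction.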
BLM inh: inhibitors of human Bloom syndrome helicase BLM. P54132. recombinant BLM DNA unwinding, fluorescence dequenching. Potency, µM (doses to about 56.1 µM), without a hit: at the highest dose activity change, negative = inhibition, hits mostly inhibitors. actives 0.2% (n = 350,000). AID 2528;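 further: plate controls were vehicle for no effect and no enzyme for full effect; nearly all actives have a fitted effect of over 35% in size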
L3MBTL1 inh-1: inhibitors of human L3MBTL1; AID 485360; Potency, µM (doses to about 57.1 µM), for the others: at the top dose activity, negative = inhibition, actives largely listed as inhibitors; AlphaScreen L3MBTL1–H3K9me1 peptide binding; actives 0.66% (n = 230,000); Q9Y468; further: on the % scale 0 is the no-effect control and ±100 the full control effect; nearly all actives have a fitted effect of over 60% in size
Target sequence (Q9Y468 whole entry, looked up): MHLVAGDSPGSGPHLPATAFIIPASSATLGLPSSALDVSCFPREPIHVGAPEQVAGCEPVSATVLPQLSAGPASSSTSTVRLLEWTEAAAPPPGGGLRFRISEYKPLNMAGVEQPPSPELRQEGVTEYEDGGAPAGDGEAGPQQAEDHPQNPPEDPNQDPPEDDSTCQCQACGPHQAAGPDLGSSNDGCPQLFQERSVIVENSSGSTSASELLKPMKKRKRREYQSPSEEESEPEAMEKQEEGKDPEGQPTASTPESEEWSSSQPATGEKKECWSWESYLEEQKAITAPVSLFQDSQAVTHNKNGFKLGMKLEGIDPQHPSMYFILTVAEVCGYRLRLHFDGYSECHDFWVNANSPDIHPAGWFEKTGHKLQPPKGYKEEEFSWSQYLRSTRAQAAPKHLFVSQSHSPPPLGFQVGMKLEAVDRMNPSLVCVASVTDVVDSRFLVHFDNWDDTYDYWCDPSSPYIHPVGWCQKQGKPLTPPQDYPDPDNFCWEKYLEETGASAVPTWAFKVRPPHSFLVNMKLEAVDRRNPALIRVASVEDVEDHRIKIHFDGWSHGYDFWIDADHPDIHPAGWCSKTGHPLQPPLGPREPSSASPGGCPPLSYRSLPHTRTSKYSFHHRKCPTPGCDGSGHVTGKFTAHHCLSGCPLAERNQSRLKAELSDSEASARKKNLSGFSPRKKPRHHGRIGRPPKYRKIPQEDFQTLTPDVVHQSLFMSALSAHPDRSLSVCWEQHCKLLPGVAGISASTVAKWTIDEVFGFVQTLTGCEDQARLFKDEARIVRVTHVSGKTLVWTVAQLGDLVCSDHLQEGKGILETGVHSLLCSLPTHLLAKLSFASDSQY
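L3MBTL1 (50 nM) pre-complexed 30 min with biotinylated H3(1-15)K9me1 peptide (75 nM), then compounds added for 30 min at room temperature; AlphaScreen streptavidin donor/nickel chelate acceptor beads (10 ug/mL final) read after 30 min dark incubation.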
L3MBTL1 inh-2: L3MBTL1 binding inhibition validated; shares compounds with L3MBTL1 inh-1; L3MBTL1 methyl-lysine binding inhibition, biochemical qHTS; Potency, µM, actives largely listed as inhibitors; actives 91% (n = 500); further: nearly all actives have a fitted effect of over 70% in size
AlphaScreen ctr2: AlphaScreen signal inhibition, L3MBTL1 hit counter-screen; shares compounds with L3MBTL1 inh-1; AlphaScreen counterscreen, signal inhibition; Potency, µM (highest dose often 57.1 µM), for the others: at the highest dose activity change, negative = inhibition, hits mostly inhibitors; 500 tested, under 10 active; AID 602224; further: 0% is about no effect
* marks the source's active call; other numbers are inactive results; i = inactive; ? = inconclusive; · = no result given; [ ] = dose if it differs, or a comment. Unless noted, the call rests on the fitted dose curve; in most records, active means well fitted curve in the direction sought with a large enough effect; inconclusive means small, poorly fitted or top-dose-only effect, or another doubt; inactive means no such curve, though single readings can be large; an effect the other way counts as inactive or inconclusive. Potency means the concentration at half of the fitted maximal effect.

SMILES	APEX1 inh	KDM4E inh	RECQ1 helicase	GCN5L2 inh	BLM inh	L3MBTL1 inh-1	L3MBTL1 inh-2	AlphaScreen ctr2
Cc1cc(C)n(-c2nnc3c4ccccc4n(C)c3n2)n1	-10%	-5%	i	0%	-9%	28µM*	?	?
COc1ccc(S(=O)(=O)N2CCNC(=O)C2)cc1Br	-2%	-4%	i	-2%	-2%	-1%	·	·
Cc1ccc2c(Br)cc(Br)c(O)c2n1	·	·	·	0%	-2%	·	·	·
Cc1ccc(N2NC(=O)/C(=C/c3ccc(-c4ccc(Cl)c(C(=O)O)c4)o3)C2=O)cc1	1%	-1%	-3%	-2%	-3%	28µM*	11*	-2%
Cc1ccc(C(=O)OCC(=O)c2ccc(CC(=O)N3CCOCC3)s2)c(C)c1	?	·	·	?	·	20µM*	3*	8%
CCc1cc(=O)oc2c(CN3CCCC3)c(O)c(Cl)cc12	12%	?	i	-25%	2%	·	·	·
COc1ccc(C(=O)NNC(=O)c2ccccn2)cc1	2%	2%	-5%	-4%	6%	-5%	·	·
O=c1cc(-c2ccccc2Cl)c2c([nH]1)CCC2	-6%	0%	9%	-8%	-7%	28µM*	?	8%
CCOC(=O)c1cccc(NC(=O)c2cc(S(=O)(=O)N3CCCC3)cn2C)c1	·	·	·	4%	0%	·	·	·
CC(C)CCC(CCN1CCCC1)c1ccc2c(c1)OCO2 (centres undefined)	-14%	?	8%	2%	-2%	28µM*	21*	7%
O=c1nc(/C=C/c2ccc(O)c(O)c2)oc2ccccc12	?	13µM*	1%	-10%	21%	28µM*	1.9*	-2%
Cc1ccc(C)c(NC(=O)CN(C)C(=O)c2cccc(-n3cccc3)c2)c1	3µM*	·	·	-17%	·	8.9µM*	2.7*	?
Cc1ccc(S(=O)(=O)NC(=O)O[C@@H]2C(=O)c3cc(Br)ccc3O[C@H]2c2ccc3c(c2)OCO3)cc1	1%	1%	7%	·	-4%	·	·	·
COc1cnc(-c2ccccn2)nc1Oc1ccccc1	2%	11%	2%	-10%	3%	32µM*	21*	40%
CCCCCCCCC1OC1CCCCCCCC(=O)O (centres undefined)	-2%	-3%	6%	·	-1%	·	·	·
CC(=O)Oc1cc(C(=O)OCC(=O)N2CCc3ccccc3C2)cc(OC(C)=O)c1OC(C)=O	5.3µM*	·	·	1%	·	8.9µM*	3*	3%
CCn1c(C)cc(/C=C2\NC(=O)N(CC(=O)Nc3ccc(F)cc3)C2=O)c1C	31%	?	3%	-9%	-4%	-23%	·	·
CC(=O)c1c(COC(=O)c2ccncc2)nc2ccccc2[n+]1[O-]	4%	2%	5%	-15%	-2%	35µM*	?	-1%
O=C(C1=C(O)C(=O)N(c2nc3ccc(Cl)cc3s2)C1c1ccco1)c1ccco1 (centres undefined)	-13%	·	·	?	·	20µM*	6*	-4%
CC(=O)c1cccc(N(C(=O)Cn2nnc3ccccc32)C(C(=O)NC2CCCCC2)c2cn(C)nc2C)c1 (centres undefined)	0%	10%	-11%	-1%	2%	·	·	·
CCS(=O)(=O)N1Cc2ccccc2CC1C(=O)Nc1nnc(SCc2ccc(C#N)cc2)s1 (centres undefined)	4%	?	0%	-2%	-29%	18µM*	3.4*	20%
Cc1ccc(/C=C2\SC(=S)N(C3CCS(=O)(=O)C3)C2=O)o1 (centres undefined)	4%	-29%	-6%	-13%	-6%	25µM*	21*	-4%
CCC1CN(C(=O)Nc2cccc3c2CCCC3)c2cc(Cl)ccc2O1 (centres undefined)	·	·	·	-6%	-2%	·	·	·
COc1ccc(NC(=O)CCSc2nc(-c3ccc(OC)cc3)cc(C(F)(F)F)n2)cc1	·	·	·	2%	-4%	·	·	·
O=C(N/N=C/c1ccc([N+](=O)[O-])o1)c1cc2ccccc2o1	?	4%	-10%	1%	-14%	·	·	·
SMILES	APEX1 inh	KDM4E inh	RECQ1 helicase	GCN5L2 inh	BLM inh	L3MBTL1 inh-1	L3MBTL1 inh-2	AlphaScreen ctr2
CCCCN(C(=O)c1cccc(-n2cccc2)c1)c1c(N)n(Cc2ccccc2)c(=O)[nH]c1=O	2.7µM*	·	·	-19%	·	20µM*	4.2*	-29%
CN1c2ccccc2C(C)(C)[C@]12C=Cc1cc(O)ccc1O2	13%	-11%	?	-12%	-27%	·	·	·
CCCC[N+](C)(C)CCC(=O)NC(C)(C)CS(=O)(=O)[O-]	1%	5%	-9%	-14%	1%	20µM*	21*	-1%
Cc1oc(-c2ccc(F)cc2)cc1-c1nn2c(-c3ccoc3C)nnc2s1	?	-3%	?	-18%	?	18µM*	6*	6%
CCOC(=O)C1=C(O)c2ccccc2C(=O)/C1=C\c1ccc(CC)cc1	-4%	?	-4%	-15%	-14%	?	·	·
N=C1/C(=C\c2ccc(-c3cccc(Cl)c3)o2)C(=O)N=C2SC=C(c3ccccc3)N12	2%	-2%	-16%	?	?	35µM*	27*	?
O=C(Nc1ccccc1)N1CC2(CCN(C(=O)c3cnccn3)CC2)C1	3%	·	0%	-3%	1%	·	·	·
Cc1ccc(/C=C(/NC(=O)c2ccccc2)C(=O)NC(Cc2c[nH]c3ccccc23)C(=O)O)cc1 (centres undefined)	27%	·	·	-1%	-9%	·	·	·
CCOC(=O)Cn1c(=O)n(-c2ccccc2OC)c2nc(-c3ccc(C(C)C)cc3)nc(C(N)=O)c21	·	·	·	3%	1%	·	·	·
O=C(NC1CC1)C1CCN(S(=O)(=O)c2cc([N+](=O)[O-])ccc2Cl)CC1	?	·	·	?	·	7.9µM*	3*	7%
Cn1nc2c(c1C(=O)O)CCCC2	?	-3%	-3%	-1%	-1%	5.6µM*	15*	15%
O=C(Nc1nnc(C(F)(F)F)s1)c1ccc(N2C(=O)C3C4C=CC(C4)C3C2=O)cc1 (centres undefined)	1%	2%	1%	-2%	-3%	·	·	·
COc1cc(OC)c(OC)cc1/C=N/NC(=O)c1ccc(=O)n(C)c1	-4%	-21%	-8%	-6%	-3%	7%	·	·
CCOC(=O)C1(C(C)C)Oc2ccccc2C(c2ccc(OC)cc2)=C1C(=O)OC (centres undefined)	-6%	·	i	-6%	-7%[75.6 µM]	·	·	·
